# Out of some 69,000 compounds screened, about 8,600 (12%) showed an effect of 50% or more. Many of the other results were omitted from the sample, so strong results are more common in it than they were.
# System: Plasmodium berghei
# Experiment: Screen against P. berghei liver stage (PbLuc), transformed with Luciferase, at 10uM
# Assay type: functional, HepG2
# Details: tested at 10 uM
row,SMILES,INHIBITION
1,COCc1nc(C(=O)NS(=O)(=O)c2ccc(Cl)cc2F)cs1,-64.25%
2,COCCN1CCC2(COCc3c(C)nc(N4CCOCC4)nc32)C1 (stereo unspecified),-24.8%
3,CNC(=O)C1CN(C(=O)c2ccccc2)Cc2cn(C)nc21 (stereo unspecified),18.9%
4,Cc1csc2c(=O)n3c(nc12)CCN(C(=O)c1cccnc1)CC3,36.4%
5,COc1cccc2cc(CNCc3ccnc(N(C)C)c3)oc12,-4.94%
6,Cn1ccnc1CN1CCCN(C(=O)c2ccc3ccccc3c2)CC1,27.8%
7,O=C(c1sccc1C1CC1)N1CCN(c2nccs2)CC1,36.3%
8,Cc1ccc(NCc2cncc3c2CCN(Cc2ccccn2)C3)nn1,-30.7%
9,COc1cccc(CN(C)C(=O)c2csc(-c3nnc[nH]3)n2)c1,40.9%
10,O=S(=O)(NCCCN1CCCC1)c1cc(F)cc(F)c1,71.3%
11,COc1ccnc(CN2CCC(O)(c3ccc(C)cn3)CC2)c1OC,-23.4%
12,CCCN1CCN(C(=O)CCn2cccc2)CC1,16.8%
13,CC(C)(CO)NCc1ccc(OCc2ccc3c(c2)OCCO3)cc1,13.5%
14,O=C(NC1CC1)[C@@H]1C[C@@H]2CCN(Cc3ccccc3)C[C@H]2O1,29.9%
15,CC(C)N1CCCC(c2cc(C(F)(F)F)nc3nccn23)C1 (stereo unspecified),3.03%
16,Cn1cc(CN2C[C@@H]3CN(C(=O)c4cccn4C)CCO[C@@H]3C2)cn1,24.9%
17,O=C(Cn1cc(-c2ccccc2)ncc1=O)Nc1nnc[nH]1,13%
18,Cc1ccc(C(=O)N(C)S(C)(=O)=O)cc1Cl,61.9%
19,Cc1ccc(Nc2nccc(C3CCN(C(=O)CO)C3)n2)nc1 (stereo unspecified),40.6%
20,O=C(C1CCCN(Cc2cccc(F)c2)C1)N1CCc2sccc2C1 (stereo unspecified),14.1%
21,CC(O)c1cccc(N2CCC3(CCC(=O)N(C4CCCC4)C3)CC2)n1 (stereo unspecified),-9.31%
22,CC(C)Oc1ccc(CN)c(C(F)(F)F)c1,10%

row,SMILES,INHIBITION
1,COc1ccc2c(c1)NC(=O)C2OC(=O)CCc1ccc(F)cc1 (stereo unspecified),14.9%
2,COCc1noc(CNc2nc(C3CCCC3)nc3c2CCNCC3)n1,-52.2%
3,CC(Cn1cccn1)NC(=O)N1CCN(Cc2ccsc2)CC1 (stereo unspecified),4.71%
4,O=C1[C@@H]2CCN(Cc3ccoc3)C[C@@H]2OCCN1Cc1cccnc1,12.5%
5,Cc1ccoc1C(=O)N1CCCC(c2cc(C(F)(F)F)[nH]n2)C1 (stereo unspecified),62.6%
6,CC1CCCCN1C(=O)CCc1nnc(-c2ccccc2)o1 (stereo unspecified),51.5%
7,Fc1ccc(F)c(CN2CCC(c3n[nH]c4ncccc34)CC2)c1,-10.5%
8,CC(=O)NCC(=O)N1CCc2[nH]c(-c3ccccc3)nc2C1,43%
9,CCN(C)c1ncnc2c1CCN(C(=O)c1ccccn1)CC2,-54.5%
10,Cc1nc(NCc2ccco2)nc2c1COCC21CCNC1 (stereo unspecified),55.5%
11,CC(C)c1noc(C(C)N2CCN(Cc3cccc(C#N)c3)CC2)n1 (stereo unspecified),-8.11%
12,O=C(c1ccccc1)N1C[C@H]2CC[C@@H](C1)N(Cc1cc(F)ccc1Cl)C2,25%
13,Cc1ccc(-c2nc3c([nH]2)CCNC3C(=O)O)c2cccnc12 (stereo unspecified),-6.83%
14,CCOC1CCN(C(=O)NCCN(C)C(=O)OC(C)(C)C)CC1,58.2%
15,Fc1cnc(N2CC[C@@H]3OC(COCc4cccnc4)CC[C@@H]32)nc1 (stereo partly specified),37.8%
16,Cc1cc(CNC(=O)CCc2c(C)nc3cc(O)nn3c2C)no1,15.5%
17,Cc1nc(CN2CCOCC3(CCCN(c4cnccn4)C3)C2)cs1 (stereo unspecified),15.4%
18,Cc1nn(C)c2nc(N(C)CC3CCN(CC(C)C)C3)sc12 (stereo unspecified),74.3%
19,CC(=O)c1cn(CC(=O)N[C@H](C(=O)O)C(C)C)c2ccccc12,35.1%
20,Cc1nc(N2CCCC2)ncc1-c1cc(O)nc(N2CCCC2)n1,-11.1%
21,CC(C)n1ncc2c1NC(=O)CC21C(=O)Nc2c(Cl)cc(Br)cc21 (stereo unspecified),-23.7%
22,CO[C@H]1CCN(S(=O)(=O)c2cn(C)cn2)[C@H]1Cc1cnn(C)c1,10.8%

row,SMILES,INHIBITION
1,CC(C)CCc1nc(CNCC2CCCN2c2cccnn2)cs1 (stereo unspecified),61.3%
2,CC(C)Oc1ncccc1CNC(=O)N1CCOCC1,65.6%
3,CSc1nccc(N2CCC(=O)N(CC3CC3)C(C(C)C)C2)n1 (stereo unspecified),7.43%
4,CCc1ncnc2c1CCN(CCOC)CC2,32.5%
5,CC(C)(C)NC(=O)COc1ccc(CNCCOc2ccccn2)cc1,18.6%
6,CC(NCc1ccccc1Cl)c1ccc(OCC(=O)NC2CC2)cc1 (stereo unspecified),48.2%
7,CCCN(C1CCc2ccccc2C1)S(C)(=O)=O (stereo unspecified),2.97%
8,CN1CC2(CCCN(Cc3nnc(-c4cccc(F)c4)o3)C2)OC1=O (stereo unspecified),19.4%
9,CN(C)CCN1CCOCC2(C1)CN(Cc1ccsc1)CCO2 (stereo unspecified),25.6%
10,O=C(c1nc2c(o1)CN(CC1CCC1)C2)N1CCCC1,-15.6%
11,COc1cccc(CN2CCCCCC2c2cccs2)c1O (stereo unspecified),33.2%
12,CCc1cc(CN(C)C(=O)c2cnn[nH]2)on1,-47.9%
13,Cc1nc(C2CCCN2C(=O)Cc2ccc(F)cc2)ncc1C(N)=O (stereo unspecified),19.6%
14,CCc1noc(C(C)SCCS(C)(=O)=O)n1 (stereo unspecified),64.6%
15,COCC(C)(NC(=O)c1cc(Cl)c(-n2cccc2)cc1OC)C(N)=O (stereo unspecified),-35%
16,CCOCc1nc(-c2cccc(OC)c2OC)n(C2CCN(C)CC2)n1,21.2%
17,Cc1nn(C)c(N(C)C)c1CNC(C)COc1ccc(F)cc1 (stereo unspecified),-59.4%
18,CCc1cc(CNC(=O)c2cc(NC(=O)C(C)C)ccc2Cl)[nH]n1,21.2%
19,CNC(=O)c1cc(C2CCCNC2)n[nH]1 (stereo unspecified),5.34%
20,O=C(Cc1cc(-c2ccc3c(c2)OCO3)on1)NC1CCCC1,14.6%
21,O=C(CCc1ccsc1)NCC1CCN(c2ccccc2)C1 (stereo unspecified),2.74%
22,Cc1cc(=O)n(C)cc1NC(=O)Cc1cc(F)ccc1F,56.5%

row,SMILES,INHIBITION
1,CNC(=O)c1cccc(CNC(C)c2cc(C)ccc2OC(F)F)c1 (stereo unspecified),51.5%
2,O=C1[C@@H]2CC[C@@H](CN(c3ncnc4ccsc34)C2)N1CC1CC1,78.9%
3,CCC(C)N(CCOC)Cc1nc2c(cnn2C)c(=O)[nH]1 (stereo unspecified),14.22%
4,COC(=O)c1cccn1C1CCN(Cc2ccccc2)CC1,56.1%
5,O=C(Cc1cccs1)NCc1ccnc(OC2CCOCC2)c1,-32.8%
6,CN1CCN(Cc2nc3ccccc3[nH]2)[C@H]2CS(=O)(=O)C[C@H]21,-1.64%
7,Cn1ccnc1CN(CCCO)C1CCCc2ccccc21 (stereo unspecified),-26.8%
8,CC(OCc1ccccc1)C(=O)NCc1ccc(N(C)C)cc1 (stereo unspecified),33.3%
9,CN1CCC(N2CCOC[C@H]2c2nc(C(C)(C)C)c[nH]2)CC1,49.5%
10,COc1ccccc1C1SCC(=O)Nc2c1c(=O)[nH]n2C1CCCCC1 (stereo unspecified),-2.39%
11,Cc1ccc(Cl)c(NC(=O)c2cccc(CN3CC[C@H](O)C3)c2)c1,43.9%
12,Cc1nc(-c2ccccc2C)n(CC(=O)NC2CCCC2)n1,7.27%
13,Cc1ccccc1CN1C[C@@H]2COC[C@]2(CNC(=O)C2CCC2)C1,43%
14,CCc1ncc(C(=O)N2CCN(c3cnn(C)c(=O)c3)CC2)cn1,45.8%
15,CC(C)N1CCCCC1c1nc(N(C)C)ncc1I (stereo unspecified),-9.51%
16,NC(=O)CN1C[C@@H](c2ccccc2F)[C@@]2(CCCCC(=O)N2)C1,21.95%
17,Cn1nc(C(=O)NC2(c3ccccc3)CCC2)ccc1=O,-4.35%
18,CN1CCCCC12CCN(c1nncs1)CC2,-0.804%
19,Cc1csc(N2CCCN(C(=O)C(C)n3cncn3)CC2)n1 (stereo unspecified),17.4%
20,CCc1nccn1CC1CCCN1S(=O)(=O)N1CCCOCC1 (stereo unspecified),-9.39%
21,O=C(c1ncn2c(C3CCN(CC4CC4)CC3)ccnc12)N1CCCC1,12.7%
22,Cc1ccc(NC(=O)Cn2ccc3c(=O)n(C)ccc32)cc1F,11.9%

row,SMILES,INHIBITION
1,Fc1ccccc1CN1CCC[C@@H](Cn2nnc(-c3cccs3)n2)C1,22.62%
2,CCCC(=O)N(CCCN1CCOCC1)c1nc2c(C)ccc(Cl)c2s1,42.7%
3,CCOCCC1(CNC(=O)c2ccncc2Cl)CCC1,20.4%
4,Cc1ccn(CCC(=O)NC(C)Cc2ccco2)n1 (stereo unspecified),24.5%
5,CCc1cc(N2CCC(NCCSc3nnnn3C)CC2)nc(C)n1,61.8%
6,COc1ccccc1CC(=O)N1CCCC(CNS(C)(=O)=O)C1 (stereo unspecified),4.623%
7,CC[C@H](C)[C@H](NC(=O)Cn1ccc2ccc(F)cc21)C(=O)OC,-24.6%
8,Cc1nc2c(c(NC3CC3)n1)CCN(C(=O)CCO)CC2,56.7%
9,CN1CCOC(CNCCOc2cccc(C#N)c2)C1 (stereo unspecified),66.7%
10,Cc1cc(C)n(CC2CCCN2CCCS(C)(=O)=O)n1 (stereo unspecified),3.5625%
11,CNC(=O)COc1ccccc1CNC1CCc2ncnn2C1 (stereo unspecified),63.6%
12,O=C(c1cc[nH]n1)N1CCCC1c1cnccn1 (stereo unspecified),31.6%
13,COC(C(=O)N1CCCN(Cc2cscn2)CC1)c1ccccc1 (stereo unspecified),54.3%
14,Cc1nc(C(=O)N[C@H]2COC[C@@H]2N2CCCCC2)cs1,11.3%
15,CCc1nc(CNc2ccc(C(=O)N3CCSCC3)cc2C)no1,15.5%
16,CCn1cc(S(=O)(=O)N2CCCC3(CC=CNC3=O)C2)c(C)n1 (stereo unspecified),-42.9%
17,Cc1ccc(NC2CCN(C(=O)Cc3c(C)nn(C)c3C)CC2)nn1,-3.547%
18,Cc1nc(C)c2c(n1)CCN(Cc1ccsc1)CC2,-5.08%

# Reference: ChEMBL document CHEMBL4513216, “Probing the Open Global Health Chemical Diversity Library for Multistage-Active Starting Points for Next-Generation Antimalarials” (ACS Infect Dis, 2020)
